Laboratory results as given in PubChem BioAssay.
Active and inactive are the calls of the source.

Legend:
[1] = binders of probe aFSTL3 on microarray, primary screen, stem cell growth factor project, biochemical, small-molecule microarray, fluorescence 635/667 (AID 1064); settings: higher = more signal;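 note: measures binding of the biotinylated anti-FSTL3 antibody to printed compounds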
[2] = binders from COS7 lysate, DM2A8 probe, primary screen, torsin A project, cell lysate, small-molecule microarray, fluorescence 635/667 (AID 1065); settings: higher = more signal, COS7 lysate expressing mutant human TOR1A
[3] = binders of probe aFGF2 on microarray, primary screen, stem cell growth factor project, biochemical, small-molecule microarray, fluorescence 635/667 (AID 1067); settings: higher = more signal;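 note: measures binding of biotinylated aFGF2 protein to printed compounds on slides; z-score merges feature fluorescence and signal-to-noise across triplicate slides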
[4] = binders of probe aFGF10 on microarray, primary screen, stem cell growth factor project, biochemical, small-molecule microarray, fluorescence 635/667 (AID 1071); settings: higher = more signal;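 note: score merges 667 nm spot intensity and signal to noise from triplicate slides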
[5] = biological target: Neurogenic locus notch homolog protein 2 (Homo sapiens) (UniProt Q04721); assay: Notch2 binders on small-molecule microarrays, primary screen, biochemical, small-molecule microarray, 635 nm fluorescence, stem cell growth factors (AID 1073); settings: Notch2 binding, higher = more signal
[6] = biological target: Pro-neuregulin-1, membrane-bound isoform (Homo sapiens) (UniProt Q02297); assay: NRG1 binders on small-molecule microarrays, primary screen, psychiatric disease protein project, biochemical, small-molecule microarray, fluorescence 635/667 (AID 1075); settings: NRG1 binding, 635 nm fluorescence, higher = more signal;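 note: score combines 667 nm spot fluorescence with signal to noise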
[7] = tested on: Neuregulin-1 EGF-like domain; assay: binders of neuregulin-1 EGF-like domain, primary screen, biochemical, small-molecule microarray, 635 nm fluorescence (AID 1081); settings: small-molecule microarray binding, higher = more signal;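 note: binding of the protein to compounds printed on small-molecule microarray slides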
[8] = FRG1 promoter luciferase signal modulators, primary screen, FRG1 inhibition for FSHD, cell-based, C2C12 myotubes, firefly/Renilla luciferase, luminescence (AID 1084); settings: higher = more signal, called active from +8 up or from −8 down
[9] = binders of probe aFST on microarray, primary screen, stem cell growth factor project, biochemical, small-molecule microarray, fluorescence 635/667 (AID 1086); settings: higher = more signal;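 note: score merges 667 nm fluorescence with signal-to-noise of each printed compound spot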
[10] = binders of probe aHhip on microarray, primary screen, stem cell growth factor project, biochemical, small-molecule microarray, fluorescence 635/667 (AID 1087); settings: higher = more signal;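 note: score merges spot fluorescence at 667nm with spot signal to noise ratio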
[11] = tested on: PRMT1 (protein arginine N-methyltransferase 1); assay: PRMT1 binders on small-molecule microarrays, primary screen, biochemical, small-molecule microarray, 635 nm fluorescence (AID 1088); settings: small-molecule microarray binding, higher = more signal;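 note: binding of Prmt1 protein to compounds spotted on small-molecule microarray slides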
[12] = yeast growth modulation, basal conditions, primary screen, YJM789 clinical isolate, OD600, 24 h (AID 1089);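 note: growth of clinical yeast isolate S. cerevisiae YJM 789 seeded 1000 cells per well; test concentration not given here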; settings: S. cerevisiae YJM789 growth, higher = more signal, called active from +8 up or from −8 down
[13] = fission yeast growth modulation, primary screen, strain 972, OD600, 24 h, no modulator (AID 1090);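 note: basal condition with compound alone and no growth modifier present; test concentration not given here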; settings: S. pombe 972 growth, higher = more signal, called active from +8 up or from −8 down
[14] = S. cerevisiae growth modulation with rapamycin, primary screen, strain BY4716, OD600, 96 h (AID 1091); settings: higher = more signal, called active from +8 up or from −8 down; note: test concentration not given here
[15] = biological target: Torsin-1A-interacting protein 2 (Homo sapiens) (UniProt Q8NFQ8); assay: LULL1 binders on small-molecule microarray, primary screen, cell lysate, human LULL1 lysate, 635/667 nm fluorescence (AID 1092); settings: hLULL1 lysate binding, 635 nm fluorescence, higher = more signal;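 note: probe is lysate of COS7 cells overexpressing human LULL1; score merges per-feature 667 nm fluorescence with signal-to-noise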
[16] = E. coli growth modulation, two-sided OD650, primary screen, E. coli filamentation project, strain DRC41, 24 h (AID 1093); settings: OD650, 24 h, higher = more signal, called active from +8 up or from −8 down;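 note: MC1000 strain lacking acrAB efflux and sulA so SOS filamentation is blocked; test concentration not given here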
[17] = small-molecule microarray binders of probe aLefty2, primary screen, biochemical, biotinylated probe, 635/667 nm fluorescence (AID 1094); settings: higher = more signal;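 note: score merges spot fluorescence near 667 nm with spot signal-to-noise ratio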
[18] = tested on: Noggin (protein binding on small-molecule microarray); assay: Noggin binders on small-molecule microarray, primary screen, biochemical, 635/667 nm fluorescence (AID 1095); settings: 635 nm fluorescence, higher = more signal;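 note: score merges 667 nm feature fluorescence with signal to noise over triplicate slides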
[19] = biological target: Neurogenic locus notch homolog protein 3 (Homo sapiens) (UniProt Q9UM47); assay: NOTCH3 binders on small-molecule microarray, primary screen, biochemical, 635/667 nm fluorescence (AID 1096); settings: NOTCH3 binding, 635 nm fluorescence, higher = more signal
[20] = small-molecule microarray binders of probe aEGFR, primary screen, biochemical, biotinylated probe, 635/667 nm fluorescence (AID 1097); settings: higher = more signal;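 note: probe is a biotinylated anti-EGFR antibody binding compounds printed on slides; score combines fluorescence near 667 nm and signal to noise of each spot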

Chain of Neurogenic locus notch homolog protein 3 (Homo sapiens) (Q9UM47 whole entry, looked up): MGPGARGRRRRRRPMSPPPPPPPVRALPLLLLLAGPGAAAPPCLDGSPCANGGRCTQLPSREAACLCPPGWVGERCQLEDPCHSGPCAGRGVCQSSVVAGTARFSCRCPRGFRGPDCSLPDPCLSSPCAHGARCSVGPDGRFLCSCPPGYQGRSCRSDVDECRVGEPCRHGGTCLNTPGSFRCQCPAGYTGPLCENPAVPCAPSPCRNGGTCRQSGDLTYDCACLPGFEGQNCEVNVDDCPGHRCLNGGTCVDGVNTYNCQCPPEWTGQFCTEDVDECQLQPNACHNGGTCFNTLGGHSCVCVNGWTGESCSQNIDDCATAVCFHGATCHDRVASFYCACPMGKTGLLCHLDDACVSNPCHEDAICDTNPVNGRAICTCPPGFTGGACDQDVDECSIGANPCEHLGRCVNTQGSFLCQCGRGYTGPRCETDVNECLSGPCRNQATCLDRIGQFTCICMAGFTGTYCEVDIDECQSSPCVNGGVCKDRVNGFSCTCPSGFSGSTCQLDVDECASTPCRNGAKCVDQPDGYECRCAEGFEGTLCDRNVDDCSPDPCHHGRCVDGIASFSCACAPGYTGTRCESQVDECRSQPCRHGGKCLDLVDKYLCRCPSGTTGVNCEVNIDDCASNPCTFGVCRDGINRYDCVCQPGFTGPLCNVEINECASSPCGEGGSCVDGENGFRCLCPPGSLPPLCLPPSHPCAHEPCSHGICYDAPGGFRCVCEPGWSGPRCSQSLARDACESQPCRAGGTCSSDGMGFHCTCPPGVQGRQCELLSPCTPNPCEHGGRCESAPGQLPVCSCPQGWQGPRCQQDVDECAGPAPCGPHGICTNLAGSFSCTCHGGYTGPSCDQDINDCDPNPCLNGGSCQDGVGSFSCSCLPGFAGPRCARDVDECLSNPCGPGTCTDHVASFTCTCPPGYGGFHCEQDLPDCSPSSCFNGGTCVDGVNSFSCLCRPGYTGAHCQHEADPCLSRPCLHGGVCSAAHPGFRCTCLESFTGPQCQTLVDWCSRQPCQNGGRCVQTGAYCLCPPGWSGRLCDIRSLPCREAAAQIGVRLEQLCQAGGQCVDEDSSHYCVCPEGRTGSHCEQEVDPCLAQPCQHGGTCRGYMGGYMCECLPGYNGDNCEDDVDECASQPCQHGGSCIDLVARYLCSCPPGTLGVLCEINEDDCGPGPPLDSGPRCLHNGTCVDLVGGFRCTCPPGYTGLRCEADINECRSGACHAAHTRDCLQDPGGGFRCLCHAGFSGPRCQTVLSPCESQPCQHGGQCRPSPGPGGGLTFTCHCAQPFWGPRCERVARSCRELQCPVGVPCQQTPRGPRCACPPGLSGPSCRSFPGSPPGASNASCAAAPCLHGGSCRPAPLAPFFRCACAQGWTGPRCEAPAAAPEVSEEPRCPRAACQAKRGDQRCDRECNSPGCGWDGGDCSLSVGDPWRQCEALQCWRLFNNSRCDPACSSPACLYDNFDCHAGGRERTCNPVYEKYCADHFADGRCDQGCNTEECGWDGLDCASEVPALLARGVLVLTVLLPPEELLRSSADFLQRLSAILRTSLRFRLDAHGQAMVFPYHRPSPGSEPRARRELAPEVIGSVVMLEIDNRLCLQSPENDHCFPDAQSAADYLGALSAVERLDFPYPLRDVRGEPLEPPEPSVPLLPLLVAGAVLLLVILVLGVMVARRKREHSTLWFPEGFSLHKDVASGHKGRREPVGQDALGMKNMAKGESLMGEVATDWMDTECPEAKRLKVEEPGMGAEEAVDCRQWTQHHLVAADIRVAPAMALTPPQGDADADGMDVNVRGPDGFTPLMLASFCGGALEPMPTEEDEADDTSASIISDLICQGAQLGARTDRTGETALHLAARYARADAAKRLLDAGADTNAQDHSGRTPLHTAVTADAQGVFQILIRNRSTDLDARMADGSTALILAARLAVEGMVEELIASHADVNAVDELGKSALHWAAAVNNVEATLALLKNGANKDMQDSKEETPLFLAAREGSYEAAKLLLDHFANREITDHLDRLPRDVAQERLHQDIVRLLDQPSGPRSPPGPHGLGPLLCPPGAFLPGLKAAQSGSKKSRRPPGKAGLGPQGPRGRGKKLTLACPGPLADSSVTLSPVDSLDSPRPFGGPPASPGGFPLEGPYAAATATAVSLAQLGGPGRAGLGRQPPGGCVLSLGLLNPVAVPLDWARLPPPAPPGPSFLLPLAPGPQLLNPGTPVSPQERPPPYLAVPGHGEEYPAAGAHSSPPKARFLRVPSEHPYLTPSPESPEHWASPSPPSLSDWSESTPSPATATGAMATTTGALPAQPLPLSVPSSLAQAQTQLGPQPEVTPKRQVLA
Chain of Neurogenic locus notch homolog protein 2 (Homo sapiens) (Q04721 whole entry, looked up, canonical isoform): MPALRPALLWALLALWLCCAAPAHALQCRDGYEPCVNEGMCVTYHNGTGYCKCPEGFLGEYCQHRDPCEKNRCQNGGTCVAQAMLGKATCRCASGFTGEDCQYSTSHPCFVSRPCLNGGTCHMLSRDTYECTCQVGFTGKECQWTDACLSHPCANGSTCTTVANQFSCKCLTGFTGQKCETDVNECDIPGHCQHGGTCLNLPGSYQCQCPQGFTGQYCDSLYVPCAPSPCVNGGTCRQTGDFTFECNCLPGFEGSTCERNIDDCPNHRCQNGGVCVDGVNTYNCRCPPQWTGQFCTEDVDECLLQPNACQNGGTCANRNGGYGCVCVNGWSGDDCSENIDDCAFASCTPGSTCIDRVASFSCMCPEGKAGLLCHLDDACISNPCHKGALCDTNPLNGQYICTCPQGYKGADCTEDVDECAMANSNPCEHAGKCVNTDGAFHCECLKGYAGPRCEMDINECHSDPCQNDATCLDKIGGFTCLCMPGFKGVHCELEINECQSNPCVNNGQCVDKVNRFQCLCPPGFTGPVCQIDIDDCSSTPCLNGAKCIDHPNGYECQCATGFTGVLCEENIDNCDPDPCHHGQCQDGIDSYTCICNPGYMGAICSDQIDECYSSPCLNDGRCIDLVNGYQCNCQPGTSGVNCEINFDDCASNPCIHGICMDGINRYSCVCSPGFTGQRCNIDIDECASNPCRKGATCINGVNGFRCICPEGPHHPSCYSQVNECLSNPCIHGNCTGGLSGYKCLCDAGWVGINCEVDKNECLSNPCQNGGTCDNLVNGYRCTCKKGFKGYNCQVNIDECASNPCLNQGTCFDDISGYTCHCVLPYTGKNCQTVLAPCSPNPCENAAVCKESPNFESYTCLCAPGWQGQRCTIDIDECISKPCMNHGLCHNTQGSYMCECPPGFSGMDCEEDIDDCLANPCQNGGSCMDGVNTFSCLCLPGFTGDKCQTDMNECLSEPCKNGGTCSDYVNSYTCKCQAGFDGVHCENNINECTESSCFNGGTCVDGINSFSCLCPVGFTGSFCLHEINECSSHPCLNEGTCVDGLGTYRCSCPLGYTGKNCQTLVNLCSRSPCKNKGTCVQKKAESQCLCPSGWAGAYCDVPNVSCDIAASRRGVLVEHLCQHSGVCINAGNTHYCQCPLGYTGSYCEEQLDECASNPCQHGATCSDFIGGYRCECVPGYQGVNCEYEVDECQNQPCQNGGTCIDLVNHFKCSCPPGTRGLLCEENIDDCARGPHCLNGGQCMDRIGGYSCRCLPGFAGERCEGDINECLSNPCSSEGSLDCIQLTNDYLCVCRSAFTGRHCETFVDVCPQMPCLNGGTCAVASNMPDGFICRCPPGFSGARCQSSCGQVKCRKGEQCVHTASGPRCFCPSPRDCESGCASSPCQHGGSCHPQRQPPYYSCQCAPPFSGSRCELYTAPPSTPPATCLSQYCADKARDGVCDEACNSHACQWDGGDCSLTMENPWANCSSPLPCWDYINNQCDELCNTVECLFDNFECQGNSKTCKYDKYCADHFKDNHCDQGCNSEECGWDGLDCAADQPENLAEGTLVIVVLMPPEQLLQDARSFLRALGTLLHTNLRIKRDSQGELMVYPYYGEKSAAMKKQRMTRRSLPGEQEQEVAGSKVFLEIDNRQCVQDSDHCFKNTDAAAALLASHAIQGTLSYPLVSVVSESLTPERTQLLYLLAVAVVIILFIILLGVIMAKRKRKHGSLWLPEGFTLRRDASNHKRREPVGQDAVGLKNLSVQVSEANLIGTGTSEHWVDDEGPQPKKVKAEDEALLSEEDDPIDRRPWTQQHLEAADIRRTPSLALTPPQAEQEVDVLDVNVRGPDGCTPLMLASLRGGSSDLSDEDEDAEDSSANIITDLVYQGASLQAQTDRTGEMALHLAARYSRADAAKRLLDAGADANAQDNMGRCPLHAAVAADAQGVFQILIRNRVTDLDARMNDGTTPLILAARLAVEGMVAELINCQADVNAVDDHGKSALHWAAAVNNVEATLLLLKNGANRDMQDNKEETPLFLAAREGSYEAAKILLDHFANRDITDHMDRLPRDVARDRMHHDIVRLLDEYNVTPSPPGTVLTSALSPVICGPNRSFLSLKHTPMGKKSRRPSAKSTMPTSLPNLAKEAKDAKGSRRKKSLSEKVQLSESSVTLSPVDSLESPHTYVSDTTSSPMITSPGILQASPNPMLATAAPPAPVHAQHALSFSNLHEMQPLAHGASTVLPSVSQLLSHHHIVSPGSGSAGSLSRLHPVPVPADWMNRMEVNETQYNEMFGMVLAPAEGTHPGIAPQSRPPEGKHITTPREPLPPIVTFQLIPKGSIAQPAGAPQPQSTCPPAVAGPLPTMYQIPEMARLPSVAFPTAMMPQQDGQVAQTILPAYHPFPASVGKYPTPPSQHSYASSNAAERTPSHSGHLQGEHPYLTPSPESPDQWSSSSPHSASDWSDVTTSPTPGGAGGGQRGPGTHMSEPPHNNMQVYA

Row | SMILES | composite z-score [1] | composite z-score [2] | composite z-score [3] | composite z-score [4] | composite z-score [5] | composite z-score [6] | composite z-score [7] | z-score [8] | composite z-score [9] | composite z-score [10] | composite z-score [11] | z-score [12] | z-score [13] | z-score [14] | composite z-score [15] | z-score [16] | composite z-score [17] | composite z-score [18] | composite z-score [19] | composite z-score [20]
1 | COc1cc2c(cc1OC)CN(C(=O)[C@@H]1[C@H]3C(=O)O[C@H](c4ccccc4)[C@H](c4ccccc4)N3[C@H](c3ccc(OCCO)cc3)[C@@]13C(=O)Nc1ccccc13)CC2 | -0.164 | 0.562 | 0.0373 | 1.01 | 1.16 | 1.42 | 1.23 | 2.03 (inactive) | 0.29 | 0.0139 | 1.54 | 3.17 (inactive) | 1.16 (inactive) | 5.44 (inactive) | 3 | 0.761 (inactive) | -0.126 | 1.32 | 1.15 | 0.134
2 | C=C(COC)/C(=C/C[C@H](OC(C)=O)c1ccc(OCCO)cc1)c1cc(C(=O)OC)ccc1OC | -0.391 | 1.91 | -0.1 | 1.03 | 0.277 | 0.697 | 1.24 | -0.658 (inactive) | 0.0308 | -0.476 | 1.53 | 0.092 (inactive) | -1.08 (inactive) | -0.656 (inactive) | 0.914 | 1.23 (inactive) | -0.119 | 1.68 | 0.794 | -0.126
3 | CCOC(=O)C[C@H]1[C@H](OC(=O)Cc2ccc3c(c2)OCO3)[C@@H](NC(=O)CC(C)C)c2cc(OCCCO)ccc2N1C(=O)Cc1ccc(OC)cc1 | -0.244 | 0.0682 | -0.114 | 0.103 | -0.0727 | -0.308 | 0.258 | -2.61 (inactive) | -0.207 | -0.245 | 0.336 | -1.88 (inactive) | -0.843 (inactive) | -0.733 (inactive) | 1.09 | 1.38 (inactive) | -0.134 | -0.0273 | 0.0046 | -0.111
4 | O=C1NC(=O)C2C1C=CC(C(O)c1c(F)cccc1Cl)N2Nc1ccc(Cl)cc1Cl (stereo not given) | 1.38 | 1.79 | 0.0389 | 0.424 | 1.29 | 1.37 | 1.17 | -1.03 (inactive) | 1.22 | -0.216 | 0.0621 | -20.9 (active) | -1.98 (inactive) | 1.65 (inactive) | 3.2 | -3.22 (inactive) | 0.319 | -0.836 | 0.53 | 0.0069
5 | COCCOC(=O)N1C(=O)[C@@]2(c3cc(C#CCC(C(=O)OC)C(=O)OC)ccc31)[C@H](C(=O)N1CCc3cc(OC)c(OC)cc3C1)[C@H]1C(=O)O[C@H](c3ccccc3)[C@H](c3ccccc3)N1[C@@H]2c1ccc(OCCO)cc1 | -0.63 | 0.527 | -0.0099 | 0.411 | 1.31 | 1.07 | 1.31 | 1.08 (inactive) | 0.479 | 0.0749 | 1.54 | 1.94 (inactive) | 0.667 (inactive) | 4.23 (inactive) | 2.73 | -0.402 (inactive) | -0.0259 | 1.4 | 1.08 | 0.0961
6 | C=CCNC(=O)[C@@H]1[C@H]2C(=O)O[C@H](c3ccccc3)[C@H](c3ccccc3)N2[C@H](c2ccc(O)cc2)[C@@]12C(=O)N(C(=O)OCCOC)c1ccc(C#CC3(O)CCCCCC3)cc12 | 0.564 | -0.548 | -0.176 | -1.52 | -2.26 | -0.712 | -0.895 | -0.659 (inactive) | -1.19 | -0.312 | -0.14 | -0.857 (inactive) | 0.183 (inactive) | -0.26 (inactive) | -1.28 | 1.23 (inactive) | 0.143 | -0.669 | -0.904 | -0.305
7 | CCCCC(=C=CC[C@@H](O)c1ccccc1OCCO)C[C@@H](O)COCc1ccccc1 | -0.0745 | 0.0282 | -0.101 | -0.333 | -0.768 | 0.852 | 0.115 | -2.9 (inactive) | -0.462 | -0.201 | 1.13 | -1.69 (inactive) | -2.1 (inactive) | -1.26 (inactive) | 1.91 | 1.31 (inactive) | -0.166 | 0.404 | 0.185 | -0.209
8 | [N-]=[N+]=Nc1ccccc1[C@H]1OC(c2ccc(OCCCO)cc2)=N[C@@]1(Cc1ccccc1)C(=O)N1CCCCC1 | 0.308 | -0.182 | -0.0044 | 0.692 | 1.63 | 1.01 | 1.32 | -1.02 (inactive) | 0.763 | -0.0994 | 1.54 | -2.09 (inactive) | 0.708 (inactive) | 2.21 (inactive) | 3.29 | 0.774 (inactive) | 0.339 | 0.94 | 1.08 | 0.286
9 | CN(C)CCCNC(=O)[C@@]1(c2ccc([N+](=O)[O-])cc2)CC(=O)N(CC23CC4CC(CC(C4)C2)C3)[C@@H]1c1ccc(CO)cc1I | -0.319 | 0.634 | -0.0687 | 0.272 | 1.2 | 0.343 | 1.36 | -2.44 (inactive) | 1.48 | 0.0749 | 1.53 | -25.1 (active) | -18.6 (active) | -2.21 (inactive) | 2.35 | -6.64 (inactive) | -0.182 | 1.75 | 1.06 | 0.0209
10 | [N-]=[N+]=NCc1ccccc1[C@@H]1OC(c2ccc(OCCCO)cc2)=N[C@]1(CCS(=O)(=O)c1ccccc1)C(=O)NCC(O)CO (stereo not given in full) | 0.445 | 0.92 | 0.067 | 0.367 | 1.53 | 2 | 1.23 | -0.547 (inactive) | 0.923 | -0.0994 | 1.54 | -1.69 (inactive) | -0.741 (inactive) | 0.897 (inactive) | 3.85 | 0.171 (inactive) | 0.267 | 1 | 0.832 | -0.0435
